In the library only some 7.5% were active in any assay of this set; here they are far more common.
B2AR arrestin: qHTS assay of beta-arrestin-biased ligands of beta2-adrenergic receptor. beta-arrestin recruitment to beta2AR, cell-based reporter. Potency, µM (doses to about 46.1 µM), for inactives: at the highest dose activation, hits mostly activators. 0.02% of 330,000 active;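 further: potency means the concentration at half of the fitted maximal effect; 0% = DMSO controls and full agonism = EC100 isoproterenol or metaproterenol; nearly all actives have a fitted effect of over 65% in size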
ELG1 DNA repair: qHTS screen for small molecules that inhibit ELG1-dependent DNA repair in human embryonic kidney (HEK293T) cells expressing luciferase-tagged ELG1; HEK293T ELG1-luciferase reporter, luminescence, 16 h; DNA damage induced by 5-fluorouridine; Potency, µM (top dose mostly 46.1 µM), for inactives: at the highest dose activity change, negative = inhibition, most hits filed as inhibitors; 2.3% of 330,000 active; AID 504467, 2011; further: potency means the concentration at half of the fitted maximal effect; nearly all actives have a fitted effect of over 55% in size
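DMSO vehicle served as the neutral condition. Each well held 2,000 cells given 5-fluorouridine plus compound; after 16 hr at 37 °C/5% CO2, ONE-Glo was added and luciferase measured 30 min later.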
TSHR antagonist: Antagonists of the Thyroid Stimulating Hormone Receptor: HTS campaign; Thyrotropin receptor (Homo sapiens), P16473; TSHR-expressing cells, TSH-stimulated cAMP HTRF, 2 h; stronger effect = lower value; activity change, negative = inhibition, % at 11.5 µM; 0.2% of 330,000 active;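 active means activity change below a set negative limit, meaning inhibition stronger than a set level, cut at about -70% in these data; inconclusive means activity change between two set negative limits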
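Read-out is FRET at 665 nm (cryptate excitation 337 nm) from a cryptate-tagged anti-cAMP antibody, competed by cell cAMP against cAMP-d2. Compounds are tested on freshly harvested TSHR cells challenged with 4nM TSH (EC80) for 2 hours at 37 deg C.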
RORg inh: qHTS for inhibitors of ROR gamma transcriptional activity; 5.4% of 310,000 active; Nuclear receptor ROR-gamma (Mus musculus), P51450; Drosophila S2 Gal4-RORgamma UAS-luciferase reporter, 20 h; Potency, µM (top dose mostly 53.6 µM), inactives show at the highest dose activity change, negative = inhibition, actives largely listed as inhibitors; further: potency means the concentration at half of the fitted maximal effect; nearly all actives have a fitted effect of over 60% in size
Target sequence (P51450 whole entry, looked up, the tested form may be a part): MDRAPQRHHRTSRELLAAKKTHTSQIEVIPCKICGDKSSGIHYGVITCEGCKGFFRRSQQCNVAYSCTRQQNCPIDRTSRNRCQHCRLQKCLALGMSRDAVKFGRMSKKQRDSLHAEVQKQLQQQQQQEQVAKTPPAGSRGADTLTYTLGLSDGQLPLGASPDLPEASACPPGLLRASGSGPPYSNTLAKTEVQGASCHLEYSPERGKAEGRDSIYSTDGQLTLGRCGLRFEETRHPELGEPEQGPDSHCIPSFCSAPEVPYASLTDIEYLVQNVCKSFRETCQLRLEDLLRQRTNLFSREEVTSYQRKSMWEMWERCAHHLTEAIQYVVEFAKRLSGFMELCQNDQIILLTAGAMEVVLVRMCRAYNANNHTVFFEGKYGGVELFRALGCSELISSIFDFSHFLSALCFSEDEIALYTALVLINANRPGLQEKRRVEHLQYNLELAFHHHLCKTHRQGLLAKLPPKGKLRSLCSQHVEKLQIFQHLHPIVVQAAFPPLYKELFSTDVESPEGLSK
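In this cell-based reporter format, copper sulfate (700 uM final) drives Gal4–ROR gamma fusion expression from a metallothionein promoter in Drosophila Schneider cells; compounds preincubated 1 hr, reporter read after 20 hr at ambient temperature.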
VP16 counter: VP16 counterscreen qHTS for inhibitors of ROR gamma transcriptional activity | Drosophila S2 Gal4-VP16 UAS-luciferase, luminescence, 20 h | Potency, µM (doses to about 53.6 µM), inactives show top-dose activity, negative = inhibition, actives largely listed as inhibitors | 3.5% of 310,000 active;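 further: Gal4-VP16 expression switched on by copper sulfate through the metallothionein promoter; potency means the concentration at half of the fitted maximal effect; nearly all actives have a fitted effect of over 50% in size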
* hit, by the source's call; ? = inconclusive; · = not tested or not shown; [ ] = another dose, or the depositor's remark. Unless noted, the call rests on the fitted dose curve; in most records, active means well fitted curve in the direction sought with a large enough effect; inconclusive means small, poorly fitted or top-dose-only effect, or another doubt; inactive means no such curve, though single readings can be large; an effect the other way counts as inactive or inconclusive. Unless noted, on the % scale 0 is the no-effect control and ±100 the full control effect.

SMILES	B2AR arrestin	ELG1 DNA repair	TSHR antagonist	RORg inh	VP16 counter
Cc1cc(C)cc(OCC(=O)OC/C(O)=C(\C#N)c2nc3ccccc3[nH]2)c1	0%	?	-4	13µM*	16µM*
CN(C)S(=O)(=O)c1ccc(Cl)c(C(=O)Nc2nc3ccccc3[nH]2)c1	0%	-13%	-5	?	?
CCN(CC)S(=O)(=O)c1cc(NC(=O)CCCOc2ccc(C(C)=O)cc2)ccc1C	-1%	16µM*	-24	25%	-22%
COc1ccc(N(CC(=O)Nc2cccc(N(C)S(C)(=O)=O)c2)S(=O)(=O)c2ccccc2)cc1Cl	3%	8.2µM*	-4	7%	-3%
CCCOc1cccc(C(=O)Nc2ccc3c(c2)OCCO3)c1	0%	?	-8	-42%	-30%
CCN(CC(=O)NCc1ccc(Cl)cc1)C(=O)c1ccc(C#N)cc1	0%	0%	5	7%	4%
CCOC(=O)N1CCN(S(=O)(=O)c2ccc3c(c2)CCN3C(=O)C2CCC2)CC1	0%	24%	3	-8%	9%
O=[N+]([O-])c1cccc(/C([O-])=C(/C(=S)Nc2cccc3ccccc23)[n+]2ccccc2)c1	0%	9%	16	10µM*	?
CCCC(Oc1ccc(Br)cc1)c1nc2c3cc(OC)c(OC)cc3nc(=S)n2[nH]1 (stereo not given)	0%	-27%	-6	1.3µM*	3.5µM*
CCC(C)(C)NC(=O)C(c1ccncc1)N(C(=O)c1sc(C)nc1C)c1ccc(C)cc1 (stereo not given)	-1%	-23%	3	2%	21%
COCc1cc(C)nc2sc(C(=O)NCCO)c(-n3cccc3)c12	0%	-7%	-4	-12%	0%
CC[C@H](C)[C@H](NC(=O)[C@H](CO)NC(=O)[C@H](CC(C)C)NC(=O)[C@@H]1CCCN1C(=O)[C@@H]1CCCN1C(=O)[C@H](CC(=O)O)NC(=O)[C@@H](N)CC(=O)O)C(=O)N[C@@H](CC(=O)O)C(=O)N[C@@H](CC(C)C)C(=O)N[C@H](C(=O)N[C@@H](Cc1ccccc1)C(=O)N[C@@H](Cc1cnc[nH]1)C(=O)N[C@@H](CC(C)C)C(=O)N[C@@H](CC(C)C)C(=O)N[C@@H](CCCNC(=N)N)C(=O)N[C@H](C(=O)N[C@@H](CC(C)C)C(=O)N[C@@H](CC(C)C)C(=O)N[C@@H](CCC(=O)O)C(=O)N[C@@H](CC(C)C)C(=O)N[C@@H](C)C(=O)N[C@@H](CCCNC(=N)N)C(=O)N[C@H](C(=O)N[C@@H](CCC(N)=O)C(=O)N[C@@H](CO)C(=O)N[C@@H](CCC(N)=O)C(=O)N[C@@H](CCCNC(=N)N)C(=O)N[C@@H](CCC(=O)O)C(=O)N[C@@H](CCCNC(=N)N)C(=O)N[C@@H](C)C(=O)N[C@@H](CCC(=O)O)C(=O)N[C@@H](CCC(N)=O)C(=O)N[C@@H](CC(N)=O)C(=O)N[C@@H](CCCNC(=N)N)C(=O)N[C@H](C(=O)N[C@H](C(=O)N[C@@H](Cc1ccccc1)C(=O)N[C@@H](CC(=O)O)C(=O)N[C@@H](CO)C(=O)N[C@H](C(N)=O)C(C)C)[C@@H](C)CC)[C@@H](C)CC)[C@@H](C)O)[C@@H](C)O)[C@@H](C)O	·	·	·	15%	-3%
CC[C@@H](c1ccccc1)n1c(=O)n2n(c1=O)[C@H]1[C@H](O)[C@H]3O[C@@H]3/C(=N/OC[C@@H](O)COCc3ccco3)[C@@H]1CC2	·	·	·	-1%[10 µM]	-2%[10 µM]
CCOC(=O)Cc1csc(NC(=S)NC(=O)c2cc(OC)cc(OC)c2)n1	0%	?	-17	?	?
CC1(C)CC2CC(C)(CN2C(=S)NC(=O)c2ccccc2Cl)C1 (stereo not given)	-1%	-1%	7	1.3µM*	1µM*
CCc1cc(-c2n[nH]c(=S)n2CC)cs1	0%	8%	-3	?	10µM*
COc1cccc(-c2cc(C(=O)Nc3ccc([N+](=O)[O-])cn3)c3ccccc3n2)c1	-3%	13µM*	-2	1%	?
CCc1ccc(-c2cc(-c3n[nH]c(=S)n3CC)c3ccccc3n2)cc1	-1%	-11%	0	2µM*	-23%
O=C(COc1ccccc1-c1ccccc1)NCCN1C(=O)S/C(=C\c2cccnc2)C1=O	0%	?	-5	-42%	20µM*
Cc1ccc([S+](=O)([O-])N(c2ccccc2)[S+](=O)([O-])C(F)(F)F)cc1	·	·	·	-21%	-3%
O=C(/C=C/c1ccc(O)c(O)c1)c1ccc(O)cc1O	·	·	·	-43%	0%
COc1ccc(NS(=O)(=O)c2cccc(C(=O)NNC(=O)c3ccc(Br)o3)c2)cc1	0%	-28%	-5	·	·
Cc1[nH]n(-c2ncc(-c3ccccc3)s2)c(=O)c1C(c1ccc(Br)cc1)C(C#N)C#N (stereo not given)	-1%	?	-1	11µM*	13µM*
C=C[C@]1(C)Cc2occ(C)c2C[C@H]1C(=C)C(=O)O	·	·	·	-36%	-24%
CCCn1c(-c2ccc(F)cc2)nc2c(NCCCN(CCO)CCO)nc(C)nc21	·	·	·	-2%	9%
COc1ccccc1N1CCN(CC(=O)Nc2ccc(S(=O)(=O)N3CCCCCC3)cc2)CC1	-1%	?	4	·	·
COc1ccc(Cl)cc1NC(=O)CN(C)C(=O)CSc1ccc2c(c1)OCCO2	0%	10%	-27	·	·
CCNC(=S)Nc1ccc(Cl)c([N+](=O)[O-])c1	0%	-11%	1	-25%	11%
CN(C)c1ccc(/C=N/NC(=O)c2sccc2-n2cccc2)cc1	0%	?	-7	11µM*	?
CCN(Cc1cc2ccc(C)cc2[nH]c1=O)C(=O)c1ccncc1	0%	10µM*	6	-25%	-8%
